Test results from PubChem BioAssay (NCATS).
Records with an inconclusive call do not appear. Active and inactive are the calls of the source. The call rests on the fitted dose curve; in most records, active means well fitted inhibition curve with a large enough effect; inconclusive means small, poorly fitted or top-dose-only effect; inactive means flat fitted curve, though single readings scatter.

Tests used:
Test in all cases: qHTS profiling for inhibitors of Plasmodium falciparum proliferation (AID 504749); further: nearly all actives have a fitted effect of over 60% in size
Details in all cases: P. falciparum in erythrocytes, SYBR Green DNA, 72 h; series mostly up to 28.7 µM
CP260 = tested on: CP260
How it was run: (§1)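 Fluorescence of SYBR Green-bound parasite DNA, read at 485/535 nm, served as the growth measure. Infected erythrocytes were cultured with compound 72 h; artemisinin (0.29 uM) and DMSO wells defined the normalization range.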

CP262 = tested on: CP262
How it was run: as §1

CP265 = tested on: CP265
How it was run: as §1

CP266 = tested on: CP266
How it was run: as §1

CP268 = tested on: CP268
How it was run: as §1

CP269 = tested on: CP269
How it was run: as §1

CP286 = tested on: CP286
How it was run: as §1

CP291 = tested on: CP291
How it was run: as §1

CP297 = tested on: CP297
How it was run: as §1

CP305 = tested on: CP305
How it was run: as §1

CP315 = tested on: CP315
How it was run: as §1

CP325 = tested on: CP325
How it was run: as §1

CP329 = tested on: CP329
How it was run: as §1

CP335 = tested on: CP335
How it was run: as §1

DFO2036 = tested on: DFO2036
How it was run: as §1

DIV14 = tested on: DIV14
How it was run: as §1

DIV17 = tested on: DIV17
How it was run: as §1

DIV30 = tested on: DIV30
How it was run: as §1

Dd2 = tested on: Dd2
How it was run: as §1

ECU = tested on: ECU
How it was run: as §1

FAB9 = tested on: FAB9
How it was run: as §1

GB4 = tested on: GB4
How it was run: as §1

HB3 = tested on: HB3
How it was run: as §1

ICS = tested on: ICS
How it was run: as §1

N140 = tested on: N140
How it was run: as §1

P93_24 = tested on: P93_24
How it was run: as §1

P94_40 = tested on: P94_40
How it was run: as §1

PAD = tested on: PAD
How it was run: as §1

PC15 = tested on: PC15
How it was run: as §1

PC26 = tested on: PC26
How it was run: as §1

PC49 = tested on: PC49
How it was run: as §1

SC27B = tested on: SC27B
How it was run: as §1

TAB109 = tested on: TAB109
How it was run: as §1

TAB113 = tested on: TAB113
How it was run: as §1

TAB165 = tested on: TAB165
How it was run: as §1

Measured: Potency
Potency means the concentration at half of the fitted maximal effect.

CC(C)C[C@@H](NC(=O)[C@H](Cc1ccccc1)NC(=O)c1cnccn1)B(O)O
active: CP260 112 nM | CP262 95.3 nM | CP265 112 nM | CP266 169 nM | CP268 95.3 nM | CP269 135 nM | CP286 63.1 nM | CP291 135 nM | CP297 269 nM | CP305 675 nM | CP315 190 nM | CP325 135 nM | CP329 95.3 nM | CP335 95.3 nM | DFO2036 100 nM | DIV14 426 nM | DIV17 301 nM | DIV30 190 nM | Dd2 100 nM | ECU 126 nM | FAB9 141 nM | GB4 107 nM | HB3 79.4 nM | ICS 44.7 nM | N140 70.8 nM | P93_24 79.4 nM | P94_40 112 nM | PAD 112 nM | PC15 79.4 nM | PC26 213 nM | PC49 141 nM | SC27B 100 nM | TAB109 35.5 nM | TAB113 100 nM | TAB165 112 nM
